Reference: PubChem BioAssay (NCATS)
Records with an inconclusive call do not appear. A number with no mark means an inactive call. The source made the active and inactive calls. The call rests on the fitted dose curve; in most records, active means well fitted curve in the direction sought with a large enough effect; inconclusive means small, poorly fitted or top-dose-only effect, or another doubt; inactive means no such curve, though single readings can be large; an effect the other way counts as inactive or inconclusive.

Each compound was assayed against Aldehyde dehydrogenase, mitochondrial (Homo sapiens) (UniProt P05091) (assay: qHTS for Inhibitors of the Aldehyde Dehydrogenase Family (ALDH2) Primary screen (AID 2061308;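 further: plate controls were vehicle for no effect and reference inhibitor for full effect; nearly all actives have a fitted effect of over 55% in size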)). Conditions: ALDH2 enzyme inhibition qHTS, 1536-well; series mostly up to 56 µM; activity change, negative = inhibition: at the top concentration.

Row | Compound | activity change, negative = inhibition | Potency
1 | Cc1ccc(C(N)=O)cc1Nc1nccc(-c2cn(C(C)C)c3cnccc23)n1 | 37.8% | 
2 | O=C1CCC[C@@H]2[C@H]3CCC[N+]4([O-])CCC[C@@H](CN12)[C@@H]34 (stereo partly drawn) | 17.6% | 
3 | CS(=O)(=O)CCNCc1ccc(-c2ccc3ncnc(Nc4ccc(OCc5cccc(F)c5)c(Cl)c4)c3c2)o1 | 9.02% | 
4 | CCS(=O)(=O)c1cccc(-c2cc(C(=O)NC3CCN(C)CC3)c(C)c3[nH]c4ncc(C)cc4c23)c1 | 5.47% | 
5 | N#CN1CCC[C@@H](n2nc(-c3ccc(Oc4ccc(F)cc4F)cc3)c(C(N)=O)c2N)C1 | 3.75% | 
6 | FC(F)(F)c1ccc(Nc2nc(-c3c(C(F)(F)F)nc4ccccn34)cs2)cc1 | 0.512% | 
7 | COc1nc(-c2ccc3c(c2)OCO3)n(-c2ccc(NC(=O)CSc3ccccc3)cc2)n1 | -9.36% | 
8 | CN(C)c1ccc(C2Nc3ccc4ccccc4c3C3=C2C(=O)CC(C)(C)C3)cc1Br (stereo not drawn) |  | inactive
9 | Cc1cc2c(F)c(Oc3ncnn4cc(OCC(C)OC(=O)C(C)N)c(C)c34)ccc2[nH]1 (stereo not drawn) | -1.18% | 
10 | CCn1nc(C2CCN(C(=O)CCO)CC2)nc1-c1cnc(N)c(-c2nnc(C(C)(C)C)o2)n1 | -24.7% | 
11 | Cc1nn(Cc2ccccc2Cl)c(C)c1CN(C)CC(O)COc1ccc(Cl)cc1 (stereo not drawn) | 9.97% | 
12 | CC1(C)[C@@H](O)CC[C@]2(C)[C@H]3C(=O)C=C4[C@@H]5C[C@@](C)(C(=O)O)CC[C@]5(C)CC[C@@]4(C)[C@]3(C)CC[C@@H]12 | -1.73% | 
13 | O=C(CC12CC3CC(CC(C3)C1)C2)Nc1cccc2nc(NCCNCCO)ccc12 | 5.19% | 
14 | Cc1[nH]c2ccc(F)cc2c1-c1nc2c3cccnc3c3ncccc3c2[nH]1 | -3.79% | 
15 | Nc1ncnc2c1c(COc1cccc(Cl)c1)nn2C1CCOCC1 | 42.6% | 
16 | O=C(NCCCNC(=O)c1ccc[nH]c1=O)c1cc(-c2ccccc2)on1 | 8.36% | 
17 | O=C(C1CC1)N1CC[C@@H](Cc2n[nH]c(=O)n2-c2ccc(-c3ccc4occc4c3)cc2)C1 | 1.2% [at 16.9 µM] | 
18 | COCCOc1ccc2c(c1)ncn2-c1ccc2cccc(N3CCC(N)CC3)c2n1 | 2.08% | 
19 | CC1=C(C(=O)Nc2cc3cn[nH]c3cc2F)C(c2ccc(Cl)cc2F)N=C(c2ccnc(Cl)c2)N1 (stereo not drawn) | -1.02% | 
20 | COc1ccc(Cl)c(Nc2ncnc3cc(OCC4CCN(C)CC4)c(OC)cc23)c1 | 1.57% | 

Row | Compound | activity change, negative = inhibition | Potency
21 | Fc1ccc(-c2nc(-c3ccccc3F)[nH]c2-c2ccncc2)cc1 | 0.249% | 
22 | CC(C)(O)CC(=O)NCCn1ccc2ncnc(Nc3ccc(Oc4cccc(C(F)(F)F)c4)c(Cl)c3)c21 | -0.387% | 
23 | COc1cc2c(Oc3ccc4[nH]c(C)cc4c3F)ncnc2cc1OCCCN1CCCC1 | 21.2% | 
24 | Cc1cnc(Nc2ccc(F)cc2Cl)nc1-c1c[nH]c(C(=O)N[C@H](CO)c2cccc(Cl)c2)c1 | -6.55% | 
25 | CC1=C[C@@H]2[C@@H]([C@@H](O)C[C@@]3(C)[C@H]2C[C@@H](C)[C@]3(O)C(=O)CO)[C@@]2(C)Cc3cnn(-c4ccccc4)c3C=C12 | -16.1% | 
26 | C[C@H](c1ccc(F)cc1CCCC(=O)O)N(c1cc(F)ccc1F)S(=O)(=O)c1ccc(Cl)cc1 | -3.34% | 
27 | Cc1ccc(Nc2nccc(N(C)c3ccc4c(C)n(C)nc4c3)n2)cc1S(N)(=O)=O | 8.27% | 
28 | Clc1ccc(C2(c3ccc(-c4cn[nH]c4)cc3)CCNCC2)cc1 | 10.4% | 
29 | Cc1ccc(NC(=O)Nc2cc(C(F)(F)F)ccc2F)cc1Nc1ccc2c(c1)NC(=O)/C2=C\c1ccc[nH]1 | 0.28% | 
30 | O=C(Nc1ccc(OC(F)(F)F)cc1)c1sccc1NCc1ccnc2ccccc12 | -5% | 
31 | CC1=C(C(=O)Nc2cc3cn[nH]c3cc2F)C(c2ccc(C(F)(F)F)cc2)CC(=O)N1 (stereo not drawn) | 4.75% | 
32 | C=C1C[C@@]2(O)O[C@@]3(C[C@H]2C(C)C)[C@@H](C)CC[C@@H]13 | 4.34% | 
33 | O=C(Nc1ccc(-c2ccnc(Nc3ccc(N4CCOCC4)cc3)n2)cc1)C1CCCN1 (stereo not drawn) | 9.91% | 
34 | Cc1[nH]c(/C=C2\C(=O)Nc3ccc(F)cc32)c(C)c1C(=O)NCCN1CCCC1 | 3.45% | 
35 | COc1cc(N2CCC(N3CCN(C)CC3)CC2)ccc1Nc1ncc(Cl)c(Nc2ccccc2P(C)(C)=O)n1 | 7.04% | 
36 | N#CC1(c2cccc(C(=O)Nc3cc(Oc4ccc5nc(NC(=O)C6CC6)sc5n4)ccc3F)c2Cl)CC1 | 6.23% | 
37 | CC(C)[C@@H](CS(=O)(=O)C(C)C)N1C(=O)[C@@](C)(CC(=O)O)C[C@H](c2cccc(Cl)c2)[C@H]1c1ccc(Cl)cc1 | 8.11% | 
38 | CC(C)(O)c1cc2nc(-c3cnc(N)nc3)nc(N3CCOCC3)c2s1 | -0.0812% | 
39 | Cc1cccc(-c2[nH]c(CNc3ccccc3F)nc2-c2ccc3ncnn3c2)n1 | -4.71% | 

Each compound was assayed against Retinaldehyde dehydrogenase 3 (Homo sapiens) (UniProt P47895) (assay: qHTS for Inhibitors of the Aldehyde Dehydrogenase Family (ALDH1A3) Primary screen (AID 2061315;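 further: plate controls were DMSO vehicle for no effect and reference inhibitor for full effect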)). Conditions: ALDH inhibition qHTS; series mostly up to 56 µM; activity change, negative = inhibition: at the top concentration.

Row | Compound | activity change, negative = inhibition | Potency
40 | Cc1ccc(C(N)=O)cc1Nc1nccc(-c2cn(C(C)C)c3cnccc23)n1 | 11.7% | 
41 | O=C1CCC[C@@H]2[C@H]3CCC[N+]4([O-])CCC[C@@H](CN12)[C@@H]34 (stereo partly drawn) | -0.152% | 
42 | CS(=O)(=O)CCNCc1ccc(-c2ccc3ncnc(Nc4ccc(OCc5cccc(F)c5)c(Cl)c4)c3c2)o1 | 19.3% | 
43 | CCS(=O)(=O)c1cccc(-c2cc(C(=O)NC3CCN(C)CC3)c(C)c3[nH]c4ncc(C)cc4c23)c1 | 5% | 
44 | N#CN1CCC[C@@H](n2nc(-c3ccc(Oc4ccc(F)cc4F)cc3)c(C(N)=O)c2N)C1 | 1.27% | 
45 | FC(F)(F)c1ccc(Nc2nc(-c3c(C(F)(F)F)nc4ccccn34)cs2)cc1 | 4.54% | 
46 | COc1nc(-c2ccc3c(c2)OCO3)n(-c2ccc(NC(=O)CSc3ccccc3)cc2)n1 | 0.409% | 
47 | CN(C)c1ccc(C2Nc3ccc4ccccc4c3C3=C2C(=O)CC(C)(C)C3)cc1Br (stereo not drawn) |  | inactive
48 | Cc1cc2c(F)c(Oc3ncnn4cc(OCC(C)OC(=O)C(C)N)c(C)c34)ccc2[nH]1 (stereo not drawn) | -8.06% | 
49 | CCn1nc(C2CCN(C(=O)CCO)CC2)nc1-c1cnc(N)c(-c2nnc(C(C)(C)C)o2)n1 | -5.19% | 
50 | Cc1nn(Cc2ccccc2Cl)c(C)c1CN(C)CC(O)COc1ccc(Cl)cc1 (stereo not drawn) | -13.5% | 
51 | CC1(C)[C@@H](O)CC[C@]2(C)[C@H]3C(=O)C=C4[C@@H]5C[C@@](C)(C(=O)O)CC[C@]5(C)CC[C@@]4(C)[C@]3(C)CC[C@@H]12 | 3.07% | 
52 | O=C(CC12CC3CC(CC(C3)C1)C2)Nc1cccc2nc(NCCNCCO)ccc12 | -14.1% | 
53 | Cc1[nH]c2ccc(F)cc2c1-c1nc2c3cccnc3c3ncccc3c2[nH]1 | 77.3% | 
54 | Nc1ncnc2c1c(COc1cccc(Cl)c1)nn2C1CCOCC1 | -4.36% | 
55 | O=C(NCCCNC(=O)c1ccc[nH]c1=O)c1cc(-c2ccccc2)on1 | -13% | 
56 | O=C(C1CC1)N1CC[C@@H](Cc2n[nH]c(=O)n2-c2ccc(-c3ccc4occc4c3)cc2)C1 | 24.8% [at 16.9 µM] | 
57 | COCCOc1ccc2c(c1)ncn2-c1ccc2cccc(N3CCC(N)CC3)c2n1 | -11.5% | 
58 | CC1=C(C(=O)Nc2cc3cn[nH]c3cc2F)C(c2ccc(Cl)cc2F)N=C(c2ccnc(Cl)c2)N1 (stereo not drawn) | 14.3% | 
59 | COc1ccc(Cl)c(Nc2ncnc3cc(OCC4CCN(C)CC4)c(OC)cc23)c1 | -6.88% | 

Row | Compound | activity change, negative = inhibition | Potency
60 | Fc1ccc(-c2nc(-c3ccccc3F)[nH]c2-c2ccncc2)cc1 | 0.279% | 
61 | CC(C)(O)CC(=O)NCCn1ccc2ncnc(Nc3ccc(Oc4cccc(C(F)(F)F)c4)c(Cl)c3)c21 | 7.37% | 
62 | COc1cc2c(Oc3ccc4[nH]c(C)cc4c3F)ncnc2cc1OCCCN1CCCC1 | 11.5% | 
63 | Cc1cnc(Nc2ccc(F)cc2Cl)nc1-c1c[nH]c(C(=O)N[C@H](CO)c2cccc(Cl)c2)c1 | 5.93% | 
64 | CC1=C[C@@H]2[C@@H]([C@@H](O)C[C@@]3(C)[C@H]2C[C@@H](C)[C@]3(O)C(=O)CO)[C@@]2(C)Cc3cnn(-c4ccccc4)c3C=C12 | 14.2% | 
65 | C[C@H](c1ccc(F)cc1CCCC(=O)O)N(c1cc(F)ccc1F)S(=O)(=O)c1ccc(Cl)cc1 | 2.84% | 
66 | Cc1ccc(Nc2nccc(N(C)c3ccc4c(C)n(C)nc4c3)n2)cc1S(N)(=O)=O | -2.55% | 
67 | Clc1ccc(C2(c3ccc(-c4cn[nH]c4)cc3)CCNCC2)cc1 | -2.77% | 
68 | Cc1ccc(NC(=O)Nc2cc(C(F)(F)F)ccc2F)cc1Nc1ccc2c(c1)NC(=O)/C2=C\c1ccc[nH]1 | -12.6% | 
69 | O=C(Nc1ccc(OC(F)(F)F)cc1)c1sccc1NCc1ccnc2ccccc12 | -18.9% | 
70 | CC1=C(C(=O)Nc2cc3cn[nH]c3cc2F)C(c2ccc(C(F)(F)F)cc2)CC(=O)N1 (stereo not drawn) | 4.61% | 
71 | C=C1C[C@@]2(O)O[C@@]3(C[C@H]2C(C)C)[C@@H](C)CC[C@@H]13 | 8.21% | 
72 | O=C(Nc1ccc(-c2ccnc(Nc3ccc(N4CCOCC4)cc3)n2)cc1)C1CCCN1 (stereo not drawn) | -4.13% | 
73 | Cc1[nH]c(/C=C2\C(=O)Nc3ccc(F)cc32)c(C)c1C(=O)NCCN1CCCC1 | 5.95% | 
74 | COc1cc(N2CCC(N3CCN(C)CC3)CC2)ccc1Nc1ncc(Cl)c(Nc2ccccc2P(C)(C)=O)n1 | -7.27% | 
75 | N#CC1(c2cccc(C(=O)Nc3cc(Oc4ccc5nc(NC(=O)C6CC6)sc5n4)ccc3F)c2Cl)CC1 | 1.9% | 
76 | CC(C)[C@@H](CS(=O)(=O)C(C)C)N1C(=O)[C@@](C)(CC(=O)O)C[C@H](c2cccc(Cl)c2)[C@H]1c1ccc(Cl)cc1 | -1.11% | 
77 | CC(C)(O)c1cc2nc(-c3cnc(N)nc3)nc(N3CCOCC3)c2s1 | -13.5% | 
78 | Cc1cccc(-c2[nH]c(CNc3ccccc3F)nc2-c2ccc3ncnn3c2)n1 | 24.1% | 
